Most compounds without a hit are left out; they make up all but 3.5% or so of the library.
TEAD-YAP inh – TEAD-YAP interaction inhibition; HEK-TIYL cells, TEAD-Gal4/YAP UAS-luciferase luminescence; inhibition, % at 9.12 µM; hit rate 1.4% among 640,000; in the data active = inhibition above about 32%;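 also: 0% = median of test compound wells and 100% = reference inhibitor wells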
FBW7 activator – activators of human E3 ligase FBW7; Q969H0; AlphaScreen FBW7–phospho-cyclin E peptide binding, activator screen; normalized activity (activation), % at 26.1 µM; hit rate 0.13% among 650,000; AID 1259310; in the data active = normalized activity above about 1.9%;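 also: purified mutant Fbw7 with reduced substrate affinity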
GPR151 activ – human GPR151 activation | activation, % at 11.2 µM | hit rate 1% among 650,000 | PathHunter beta-arrestin GPR151 cells, luminescence | AID 1508602 | Q8TDV0; in the data active = activation above about 4.9%;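 also: 0% = median of compound wells and 100% = cells with positive control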
MITF inh – inhibitors of human MITF; inhibition, % at 2.6 µM; O75030; hit rate 0.91% among 650,000; AlphaScreen MITF homodimerization, bead proximity signal; AID 1259374; in the data active = inhibition above about 50%;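 also: 0% = vehicle wells with protein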
GPR151 conf act – confirmation of human GPR151 activators; 6,700 tested, under 10 active; shares compounds with GPR151 activ; GPR151 PathHunter beta-arrestin cells, luminescence, 90 min; % of EA-reagent control over plate median; activation, % at 11.2 µM; AID 1508609;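 active = mean percent activation across replicates above the confirmation screen cutoff of 4.91%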
GPR119 ag – activates human GPR119 in a GPR151 counter-screen; activation, % at 11.2 µM; shares compounds with GPR151 activ; hit rate 0.3% among 6,700; GPR119 PathHunter beta-arrestin cells, luminescence, 90 min; 0 = compound-well median, 100 = enzyme-acceptor control;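 active = mean percent activation in the counterscreen above 29.09%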;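 also: counterscreen on off-target GPR119 to flag nonselective hits from the GPR151 activator screen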
* marks the source's active call; other numbers are inactive results; . = no result given; ! = not active in a repeat.

SMILES	TEAD-YAP inh	FBW7 activator	GPR151 activ	MITF inh	GPR151 conf act	GPR119 ag
CCOC(=O)c1[nH]c(C)c(/C(C)=N\Nc2ccc([N+](=O)[O-])cc2[N+](=O)[O-])c1C	-4	0	0	-1	.	.
Cc1ccccc1C(=O)N/C(=C/c1ccc2c(c1)OCO2)C(=O)O	11	0	2	8	.	.
CCN(CC)c1cc(NCCO)c([N+](=O)[O-])c2nonc12	5	0	5.9*	16	-1	-12
COc1ccc(CNC(=O)c2c(Cl)cccc2Cl)cc1	-2	0	5.7*	-3	1	10
CC(=O)c1ccc(NC(=O)NNC(=O)c2ccccn2)cc1	-44	-1	0	23	.	.
COc1ccc(CN2CCN(S(=O)(=O)c3ccc(Cl)cc3)CC2)cc1	-10	0	-1	-6	.	.
NC(=O)NC1NC(=O)NC1=O (configuration not stated)	-8	1	5.7*!	8	0	11
Cc1[nH]c2ccccc2c1C(=O)/C=C/c1ccco1	-11	0	0	4	.	.
COc1cccc(/C=N/NC(=O)c2cccs2)c1	-73	0	-2	18	.	.
COc1ccc(NC(=O)Cc2ccc(OC)c(OC)c2)c(OC)c1	4	0	-1	7	.	.
COC(=O)[C@@H]1CCCN1Cc1c(C(=O)N2CCOCC2)nc2c(C)cccn12	3	0	-1	-11	.	.
O=C(c1cc2c(s1)CCCCCC2)N1CCN(C(=O)C2CCCO2)CC1 (configuration not stated)	6	0	0	15	.	.
CC(C)(C)c1ccc(/C=N/Nc2ccc(S(N)(=O)=O)cc2[N+](=O)[O-])cc1	3	0	5.0*	4	1	-13
O=C1COc2cc(-c3c(N4CCCC4)c(=O)c3=O)ccc2N1	-4	0	-3	13	.	.
O=C(NCc1csc(-c2cccs2)n1)c1nc2ccccc2s1	-28	0	-1	5	.	.
Cc1ccc(-n2nc3c(c2NC(=O)c2cccc(F)c2)CS(=O)C3)c(C)c1 (configuration not stated)	-10	0	5.9*	0	2	2
COc1cc(OC)cc(-c2noc(C3CCN(S(=O)(=O)c4ccc(Cl)cc4)CC3)n2)c1	-22	0	5.2*	2	0	0
CCCc1nc2ccccc2n1C(=O)CCC(=O)O	11	0	1	8	.	.
Fc1cccc2c1NC(c1ccc(Br)cc1)C1CC=CC21 (configuration not stated)	19	0	0	1	.	.
C/C(=N\Nc1nnc2c(n1)[nH]c1ccccc12)c1ccc([N+](=O)[O-])cc1	-26	0	5.9*	7	0	-16
CC(C)C(NC(=O)C(c1ccccc1)c1ccccc1)C(=O)N1CCOCC1 (configuration not stated)	-6	0	1	9	.	.
O=C(CCC(=O)OCC(=O)c1ccc(Cl)c(Cl)c1)Nc1ccccc1	-1	0	5.5*	-1	1	1
Cc1ccc(CNC(=O)c2ccc(C)cc2)cc1	-20	1	0	28	.	.
O=C(CC1Sc2ccc(C(F)(F)F)cc2NC1=O)Nc1ccc(SC(F)F)cc1 (configuration not stated)	16	0	-1	14	.	.
Cc1ccc(OCC(=O)NCc2ccncc2)c(Br)c1	2	0	3	4	.	.
SMILES	TEAD-YAP inh	FBW7 activator	GPR151 activ	MITF inh	GPR151 conf act	GPR119 ag
CC1CCN(C(=O)C2CCN(Cc3ccccc3O)CC2)CC1	3	1	-1	38	.	.
[O-][n+]1ccccc1SSc1cccc[n+]1[O-]	96*	0	6.9*	1	-1	-14
Cc1noc(C)c1CSCc1nnc(-c2ccc(F)cc2)o1	-3	0	2	1	.	.
COc1ccc(Oc2nc3c(C)cccn3c(=O)c2/C=C(\C#N)C(=O)N2CCOCC2)cc1	15	0	0	9	.	.
COc1ccccc1C(=O)N/N=C(\C)CC(=O)Nc1ccccc1Br	-41	0	7.6*	-1	0	9
O=C(CCCCC(=O)Nc1ccc2c(c1)OCCO2)Nc1ccc2c(c1)OCCO2	9	0	5.1*	2	0	-3
O=C(Nc1ccc2nsnc2c1)N1CCCCCC1	-42	0	6.1*	-9	0	-4

Screening data (PubChem BioAssay)
